The campaign covered roughly 85,000 compounds. About 5,100 (6%) were called active. Shown is part of a subset that was picked to be rich in actives. Unmarked numbers belong to inactive results.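 The calls were made as follows: active = viability at or below 40%; inactive = viability above 40%.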

A short description of the experiment: H69AR cell viability reduction – human, 86K library, primary screen (AID 598).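 Also: multidrug resistant small cell line overexpressing MRP-1 efflux transporter; 100% = mean luminescence of untreated control wells.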 Conditions: H69AR lung tumor viability, ATP luminescence, 72 h; at 10 µM; hits give low values.
As to `Cc1cccn2c(=O)c(/C=C(\C#N)S(=O)(=O)c3ccc(Cl)cc3)c(N3CCC(C(N)=O)CC3)nc12`, the viability (usually a read-out of living cells in per cent, often relative to untreated cells) was 82.2%.
Turning to `COc1ccc(OC)c(-n2nnnc2SCC(=O)Nc2cc(C)ccc2OC)c1`, the viability was 75.6%.
The result for `CCOC(=O)c1ccc(COC(=O)CCc2nc(-c3ccccc3)c(-c3ccccc3)o2)cc1` reads 71.5%; that for `CC(C)(C)c1ccc(C(=O)NCC(=O)OCN2C(=O)c3ccccc3C2=O)cc1`, 104%; that for `COc1ccc(S(=O)(=O)Nc2ccc3oc(C)c(C(C)=O)c3c2)cc1`, 18.7% (active).
`CC(OC(=O)CN1C(=O)C2CCCCC2C1=O)C(=O)Nc1ncc(Cl)cc1Cl` (centres undefined): the viability is 101%.
Turning to `COc1ccc(C2CC(c3ccccc3)Nc3ncnn32)cc1` (centres undefined), the viability is 90.5%.
Turning to `CCOC(=O)N1CCC(Nc2c(NCCCN3CCN(CC)CC3)c(=O)c2=O)CC1`, the viability is 112%.
In the case of `CC1=NN(/C(=N\c2nnc(C)s2)Nc2ccccc2)[C@H](c2ccc(C)cc2)S1`, the viability is 56.5%.
Turning to `Cc1ccc(C2CC(=O)NC(SCC(=O)OCc3ccccc3)=C2C#N)o1` (centres undefined), the viability is 24.4% (active).
Take `OC(CN=c1sc2ccccc2n1CC(O)COc1ccccc1)COc1ccccc1` (centres undefined): the viability is 23.3% (active).
Take `Cc1ccsc1C(C(=O)NC1CCCCC1)N(C(=O)Cc1cccs1)C1CC1` (centres undefined): the viability is 25.5% (active).
As to `COc1cccc2cc(C(=O)N3CCN(C(=O)c4ccccc4)CC3)c(=O)oc12`, the viability is 89.3%.
The result for `Oc1c(C(c2ccccn2)N2CCOCC2)ccc2cccnc12` (centres undefined) reads 79.3%; that for `O=C(CSc1nnc(-c2cccs2)n1-c1ccccc1)N1CCN(C(=O)c2ccco2)CC1`, 81.3%.
For the molecule `CC(=O)c1ccc(OCCN2CCOCC2)cc1`, the viability is 85.9%.
With `COC(=O)CSC1=C(C#N)C(c2ccccc2OC)C(C(=O)OC)C(=O)N1` (centres undefined), the viability was 94.8%.
On to `COc1ccc(C(=O)n2nc(-c3ccc(Cl)cc3)nc2N)cc1OC`, for which the viability is 83.9%.
Consider `Cc1nc2c(c(=O)n1Cc1ccco1)c1nc3ccccc3nc1n2Cc1ccccc1`, for which the viability is 11.2% (active).
In the case of `Cc1cccc(N(CC(=O)N2CCOCC2)S(C)(=O)=O)c1`, the viability was 98%.
Next, `COc1cc2c(cc1OC)C(c1ccc(C)o1)CC(=O)N2` (centres undefined): 85.8%; `Clc1cccc(-c2nc3nc4ccccc4nc3n2Cc2ccco2)c1`: 34.4% (active); `Cn1nc(-c2ccc(Cl)cc2)c2cc(C(=O)NCc3ccco3)sc21`: 68.1%.
With `COc1cc(CC(=O)NCc2cccs2)cc(OC)c1OC`, the viability is 106%.
As to `CC1(C)COC(c2cccn2Cc2ccccc2Cl)=N1`, the viability was 104%.
`CCCc1nc2ccccc2c(C(=O)OCc2nnc(-c3cc(OC)c(OC)c(OC)c3)o2)c1CC`: the viability is 50.2%.
For the molecule `C#CCN(N(C)c1ncc(C(F)(F)F)cc1Cl)S(=O)(=O)c1ccc2ccccc2c1`, the viability is 84%.
As to `CCN1CCN(c2ncnc3c2oc2nc(C)c4c(c23)CC(C)(C)OC4)CC1`, the viability was 81.8%.
As to `CCN1C(=O)/C(=C2\SC(N3CCCCC3)=NC2=O)c2ccccc21`, the viability is 67.4%.
Take `CCOC(=O)c1c(C)[nH]c(C(=O)COc2ccc3c(c2)OCO3)c1C`: the viability was 81.1%.
As for `CC(=O)c1cccc(NC(=O)C2CCCN2S(=O)(=O)c2cccc3nsnc23)c1` (centres undefined), the viability is 88.1%.
`CCOC(=O)N1CCN(C(c2cccnc2)c2ccc3cccnc3c2O)CC1` (centres undefined): the viability is 35.2% (active).
The result for `CC1CCCN(C(C(=O)Nc2ccc(C(C)C)cc2)c2ccc3c(c2)OCO3)C1` (centres undefined) reads 59.6%; that for `CN(C)CCNC(CC(=O)Nc1ccc(Cl)c(Cl)c1)C(=O)O` (centres undefined), 99.7%; that for `c1ccc(-c2nc(NCc3ccco3)c3ccccc3n2)cc1`, 87.9%.
Take `COc1ccc(-c2nc(-c3ccccc3)no2)c(OC)c1`: the viability was 69.4%.
In the case of `N#CC1=C(N)N(c2ccccc2)C2=C(C(=O)CCC2)C1c1ccccc1` (centres undefined), the viability was 40.4%.
For `C/C(=N\NC(=O)c1ccc(C)cc1)C1C(=O)c2ccccc2C1=O`, the viability is 78.5%.
As to `Nc1ccc(Nc2ccccc2)cc1`, the viability is 15.3% (active).
As to `CCCCCCNCCn1cnc2c(N)ncnc21`, the viability is 105%.
The result for `COc1ccccc1NC(=O)C1=C(C)Nc2nnnn2C1c1cccc(Br)c1` (centres undefined) reads 45.1%; that for `COC(=O)c1c(C)c(C)nc(N)c1C#N`, 98.1%.
As for `N=c1n(Cc2ccc(Cl)cc2)c2ccccc2n1CC(O)c1ccco1` (centres undefined), the viability was 14.7% (active).
As for `COc1ccc(-c2cn(-c3ccc(C)cc3)c(=O)n2CC(=O)Nc2ccc(OC)c(OC)c2)cc1`, the viability was 76.5%.
With `CCOC(=O)CSC1=C(C#N)C(c2ccco2)C(C(=O)OCc2ccccc2)=C(C)N1` (centres undefined), the viability was 22.2% (active).
For `CCc1c(-c2ccccc2)nc(N)c(C#N)c1-c1cccs1`, the viability was 36% (active).
Consider `O=C(Nc1ccccc1)Nc1ccccc1C(=O)NCc1ccco1`, for which the viability is 99.2%.
With `CCOc1ccc(NC(=O)CN(C)CC(=O)Nc2cccc(Cl)c2C)cc1OCC`, the viability was 48.5%.
On to `CC(=O)N1CCCc2cc(S(=O)(=O)CCC(=O)N3CCN(c4ccccc4)CC3)ccc21`, for which the viability is 86.6%.
For the molecule `CCOCCn1c(C(C)C)nc2ccccc21`, the viability was 102%.
Turning to `O=C(CCCn1c(SCC(=O)c2ccccc2)nc2ccccc2c1=O)NCC1CCCO1` (centres undefined), the viability was 76.5%.
In the case of `CCOC(=O)C1CCc2nc3ccccc3c(=O)n21` (centres undefined), the viability is 96.6%.
As to `CC(C)C(=O)Nc1ccc2c(c1)oc1ccccc12`, the viability was 55.1%.
In the case of `COCC(=O)Nc1ccc(Br)cc1`, the viability was 101%.
The result for `CCCCc1nnc(NC(=O)CSc2nc(C)cc(=O)[nH]2)s1` reads 92.2%; that for `CCCc1nc2ccccc2c(C(=O)OCC(=O)c2ccc3c(c2)NC(=O)CO3)c1CC`, 43.2%; that for `CCc1c(O)nc(SCC(=O)Nc2ccccc2)n(C(C)CC)c1=O` (centres undefined), 74.6%.
The result for `CCOc1ccc2c(c1)C(c1ccc(C)cc1)=NNC(c1ccc(C)cc1)=N2` reads 21% (active); that for `COc1ccc(C(=O)N(Cc2ccc(N(C)C)cc2)C2CCS(=O)(=O)C2)cc1` (centres undefined), 80.1%; that for `CCOCCOCCC(C(=O)O)P(=O)(c1ccccc1)c1ccccc1` (centres undefined), 103%.
Next, `CN1CCN(C(=O)Cn2c(C(F)(F)F)nc3ccccc32)CC1`: 96.4%; `CCC(c1nnnn1Cc1ccco1)N(Cc1cc2cc(OC)ccc2[nH]c1=O)C1CCCCC1` (centres undefined): 76.8%.
`CCn1c(COc2ccc(OC)cc2)nnc1SCC(=O)Nc1cc(OC)ccc1OC`: the viability was 71.4%.
In the case of `COc1ccc(CNc2ccc3c(c2)CCC3)cc1OC`, the viability was 104%.
As for `O=C1C=C(c2ccc(Cl)cc2)C(=O)N1Nc1ccccc1`, the viability is 1.17% (active).
As to `CCOC(=O)N1CCC(NC(=O)c2ccc3nc(N4CCOCC4)sc3c2)CC1`, the viability was 95.7%.
The result for `O=S(=O)(NCC1OCCc2ccccc21)c1ccccc1` (centres undefined) reads 87.1%; that for `COC(=O)c1c(NC(=O)CSc2nncs2)sc2c1CCCCC2`, 50.8%; that for `O=C(CSC1=Nc2ccccc2C2=NC(CC(=O)NCc3ccco3)C(=O)N12)NCc1ccco1` (centres undefined), 85.9%.
`O=C(C(NS(=O)(=O)c1cccc2nsnc12)c1ccccc1)N1CCN(c2ccccc2)CC1` (centres undefined): the viability is 52.6%.
Next, `CCCn1nnc2sc3c(c2c1=O)CCC(C)C3` (centres undefined): 96.7%; `CC(C)N1C(=S)SC(C)(C)C1n1oc(=O)n(-c2ccc(Cl)c(Cl)c2)c1=O` (centres undefined): 97.1%.
Consider `O=C(Nc1ccc(Cl)cc1)c1cc2nc(C3CC3)cc(C(F)(F)F)n2n1`, for which the viability was 79.5%.
The result for `O=C1CCCC2=C1C(c1cccs1)n1nc(SCc3ccccc3)nc1N2` (centres undefined) reads 28.9% (active).
As to `CC(Cc1cccs1)NC(=O)NC1CCCCC1` (centres undefined), the viability was 87%.
Regarding `COc1ccc(S(=O)(=O)N2CCC(C(=O)N3CCc4ccccc4C3)CC2)cc1OC`, the viability was 88.7%.
Next, `COc1ccc(C)c(Cn2c(-c3nonc3N)nc3ccccc32)c1`: 21% (active); `O=C(c1ccc2c(c1)OCO2)N1CCOCC1`: 96.2%.
The result for `COc1ccc(S(=O)(=O)Nc2ccc(F)cc2)c(C)c1C` reads 101%.
With `COc1cccc(OCc2cc(/C=N/NC(=O)c3nc(Cl)c(Cl)c(N)c3Cl)ccc2OC)c1`, the viability was 19.7% (active).
`Oc1ccc(-c2csc(Nc3cccnc3)n2)cc1`: the viability is 54.4%.
Regarding `Cc1cc(=O)oc2cc(OCC3CC(c4ccccc4Cl)=NO3)ccc12` (centres undefined), the viability was 27.1% (active).
Regarding `Cc1ccccc1NC(=O)Cc1nnc(SCC(=O)N2CCN(c3ccccc3)CC2)n1C`, the viability is 94%.
Regarding `CCOc1ccc(Cn2nnc(C(=O)Nc3ccc(OC)cc3OC)c2N)cc1`, the viability was 76.9%.
Consider `C=CCn1c(SCC(=O)/C(C#N)=C(\C)N)nc2sc(C)c(C)c2c1=O`, for which the viability was 6.3% (active).
Regarding `CCCNC(=S)N1CCC(NC(=O)C23CC4CC(CC(C4)C2)C3)CC1`, the viability is 101%.
Take `Cn1c(-c2sc3cc(C(F)(F)F)cnc3c2-c2ccccc2)n[nH]c1=S`: the viability is 92.5%.
On to `Cc1cccc(-c2noc(-c3ccc(F)cc3)n2)c1`, for which the viability was 91.5%.
In the case of `COc1cc2c(cc1OC)C(C(C)C)=NC(C)(C)C2`, the viability was 88.9%.
For the molecule `Cc1cccc(NC(=O)CN2C(=O)CNC2=O)c1`, the viability was 91.7%.
For the molecule `Cc1ccccc1NC(=O)c1cnn(-c2ccccc2)c1NC(=O)c1ccco1`, the viability was 84.4%.
With `CSc1ccc(-c2c(C#N)c(N)nc3c2c(C)nn3-c2ccccc2)cc1`, the viability is 57.5%.
Next, `Cn1c(Cn2nnc3ccccc32)nnc1SCC(=O)c1ccccc1F`: 79.3%; `Cc1ccc(/C=N/NC(=O)Cn2nc(C)c(Br)c2C)o1`: 102%.

For the origin of these results see PubChem BioAssay AID598 (SRMLSC, 2007).
